Records with an inconclusive call do not appear. Where a call stands in place of a potency, no number is given. The source made the active and inactive calls. The call rests on the fitted dose curve; in most records, active means well fitted curve in the direction sought with a large enough effect; inconclusive means small, poorly fitted or top-dose-only effect, or another doubt; inactive means no such curve, though single readings can be large or run the other way.

Chain of Metallo-beta-lactamase type 2 (Klebsiella pneumoniae) (C7C422 whole entry, looked up): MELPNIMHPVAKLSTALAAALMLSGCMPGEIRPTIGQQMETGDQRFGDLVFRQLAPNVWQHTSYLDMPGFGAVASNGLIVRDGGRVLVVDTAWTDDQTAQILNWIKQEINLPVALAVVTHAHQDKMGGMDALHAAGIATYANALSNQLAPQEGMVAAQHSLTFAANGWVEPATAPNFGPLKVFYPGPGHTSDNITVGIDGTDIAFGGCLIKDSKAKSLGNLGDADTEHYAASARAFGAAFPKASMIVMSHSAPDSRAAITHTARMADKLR

This assay has as its target Metallo-beta-lactamase type 2 (Klebsiella pneumoniae) (UniProt C7C422). Briefly: qHTS to identify inhibitors of the New Delhi Metallo-beta-lactamase (NDM): assay validation screen against the NCATS LOPAC Collection (AID 1794843). Conditions: NDM-1 enzyme, nitrocefin hydrolysis, absorbance 485 nm; series mostly up to 38.4 µM. The procedure, abridged: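 Absorbance at 485 nm from nitrocefin turnover (50 uM solution added), read at plateau, gives the read-out. Compounds in DMSO were incubated first with 2 nM final NDM-1 in pH 7.0 HEPES buffer containing 1 uM ZnSO4 and 0.01% Tween20.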
(In general: Quantitative high-throughput screening tests each substance at several concentrations.)
For `COCCOc1cc2nc[nH]c(=O)c2cc1OCCOC`, the Potency entry is “inactive”.

In the case of `CCNc1nc2c(ncn2[C@H]2C[C@H](O)[C@@H](CO)O2)c(=O)[nH]1`, the Potency result was “inactive”.

On to `CN(C)C(N)=NCCC[C@H](N)C(=O)O`, for which the Potency entry was “inactive”.

As to `NCCSSCCN`, the Potency result was “inactive”.

As to `CN1C2CCC1CC(OC(=O)C(O)c1ccccc1)C2` (stereo unspecified), the Potency entry is “inactive”.

With `Nc1ncnc2c1ncn2[C@@H]1O[C@H](COP(=O)(O)OP(=O)(O)OP(=O)(O)OP(=O)(O)OC[C@@H]2O[C@H](n3cnc4c(N)ncnc43)[C@@H](O)[C@H]2O)[C@@H](O)[C@H]1O`, the Potency result was “inactive”.

As to `O=c1[nH]c2cc(C(F)(F)F)ccc2n1-c1cc(C(F)(F)F)ccc1O`, the Potency entry was “inactive”.

`Cc1ccc(S(=O)(=O)/C=C/C#N)cc1`: the Potency result is “inactive”.

As to `O=S(=O)(c1cccc2c(I)cccc12)N1CCCNCC1`, the Potency result was “inactive”.

As to `CC(C)CC(NP(=O)(O)O[C@@H]1O[C@@H](C)[C@H](O)[C@@H](O)[C@H]1O)C(=O)NC(Cc1c[nH]c2ccccc12)C(=O)O` (stereo partly specified), the Potency result is “inactive”.

`COc1ccc(/C=C/c2nc(NCCCN(C)C)c3ccccc3n2)cc1`: the Potency result was “inactive”.

In the case of `CCCCCCCCCCCCCCCCCCN(CCCCCCCCCCCCCCCCCC)CCCN(CCO)CCO`, the Potency result was “inactive”.

For `Nc1nc2ccc(Cl)cc2n2c(-c3ccccc3)nnc12`, the Potency result was “inactive”.

As to `CN1CC(=O)N/C1=N/C(=O)Nc1cccc(Cl)c1`, the Potency entry was “inactive”.

For the compound `Brc1c(Br)c(Br)c2n[nH]nc2c1Br`, the Potency result is “inactive”.

Regarding `O=C1NC(=O)/C(=C/c2ccc(-c3ccc(F)cc3O)o2)S1`, the Potency entry is “inactive”.

Take `CNC(=O)[C@H]1O[C@@H](n2cnc3c(NCc4cccc(I)c4)ncnc32)[C@H](O)[C@@H]1O`: the Potency result was “inactive”.

Consider `CNCC[C@H](Oc1ccc(C(F)(F)F)cc1)c1ccccc1`, for which the Potency entry is “inactive”.

Turning to `Cc1cc2c(cc1Cl)N(C(=O)Nc1ccc(Oc3cccnc3C)nc1)CC2`, the Potency result was “inactive”.

Regarding `Brc1cc2c(cc1[C@H]1Nc3ccccc3[C@H]3C=CC[C@H]31)OCO2`, the Potency result was “inactive”.

For the compound `CC(N)C(=O)OC(C)(C)Cc1ccc(Cl)cc1` (stereo unspecified), the Potency result was “inactive”.

Regarding `O=C(c1ccc(OCCCc2cnc[nH]2)cc1)C1CC1`, the Potency result is “inactive”.

Regarding `Fc1cccc(/C=N/N=C/c2cccc(F)c2)c1`, the Potency result was “inactive”.

For `CCCCC#Cc1nc(NC)c2ncn([C@@H]3O[C@H](CO)[C@@H](O)[C@H]3O)c2n1`, the Potency entry was “inactive”.

Turning to `NC(CCCP(=O)(O)O)C(=O)O` (stereo unspecified), the Potency entry is “inactive”.

As to `COc1cccc(OC)c1OCCNCC1COc2ccccc2O1` (stereo unspecified), the Potency entry is “inactive”.

Take `Nc1nc(Nc2ccccc2)nc2c1ncn2[C@@H]1O[C@H](CO)[C@@H](O)[C@H]1O`: the Potency result was “inactive”.

As to `CC[C@H]1OC(=O)[C@H](C)[C@@H](O[C@H]2C[C@@](C)(OC)[C@@H](O)[C@H](C)O2)[C@H](C)[C@@H](O[C@@H]2O[C@H](C)C[C@H](NC)[C@H]2O)[C@](C)(O)C[C@@H](C)CN(C)[C@H](C)[C@@H](O)[C@]1(C)O`, the Potency entry is “inactive”.

Regarding `C[C@@H](CN1CCC(Cc2ccccc2)CC1)[C@@H](O)c1ccc(O)cc1`, the Potency entry is “inactive”.

Consider `O=C(CCc1ccncc1)NNC(=O)N1Cc2ccccc2Oc2ccc(Cl)cc21`, for which the Potency result was “inactive”.

For the compound `COc1ccc(-c2cc(=O)c3c(O)c(OC)c(OC)cc3o2)cc1O`, the Potency entry is “inactive”.

Regarding `NC(=O)C1=CN(C2OC(COP(=O)(O)OP(=O)(O)OC[C@H]3O[C@@H](n4cnc5c(N)ncnc54)[C@H](OP(=O)(O)O)[C@@H]3O)C(O)C2O)C=CC1` (stereo partly specified), the Potency result was “inactive”.

Take `COc1cc(SC)ccc1C(=O)N1CCC(Cc2ccccc2)CC1`: the Potency result is “inactive”.

Consider `S=c1[nH]c(-c2ccccc2)cn1-c1ccccc1`, for which the Potency result was “inactive”.

With `CN[C@H](CC(C)C)C(=O)N[C@H]1C(=O)N[C@@H](CC(N)=O)C(=O)N[C@H]2C(=O)N[C@H]3C(=O)N[C@H](C(=O)N[C@H](C(=O)O)c4cc(O)cc(O)c4-c4cc3ccc4O)[C@H](O)c3ccc(c(Cl)c3)Oc3cc2cc(c3O[C@@H]2O[C@H](CO)[C@@H](O)[C@H](O)[C@H]2O[C@H]2C[C@](C)(N)[C@H](O)[C@H](C)O2)Oc2ccc(cc2Cl)[C@H]1O`, the Potency entry was “inactive”.

On to `CCNC(=O)[C@H]1O[C@@H](n2cnc3c(N)nc(NCCc4ccc(CCC(=O)O)cc4)nc32)[C@H](O)C1O` (stereo partly specified), for which the Potency result was “inactive”.

For the origin of these results see PubChem BioAssay (NCATS).
